Sampled rows, rich in hits. Any-hit rate of the full collection: about 21%.
NS1 inh: blocks influenza NS1 protein function. Potency, µM (titrated, usually from 46.1 µM), without a hit: at the highest dose activity, positive = more growth. actives 0.4% (n = 270,000). AID 2326; calls by dose curve; note: potency is the fitted concentration of half-maximal effect; actives are rising curves; nearly all actives have a fitted effect of over 50% in size
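A cell-based growth assay was used: compounds that relieve NS1-induced slow growth of budding yeast raise OD600. Assay medium was yeast nitrogen base with ammonium sulphate and -URA supplement, pH 6.0, with 2% galactose.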
Cycloheximide cs: counter-screen for Shiga toxin inhibitors: cycloheximide protein synthesis inhibition. actives 12% (n = 300,000). cell reporter, cycloheximide protein synthesis inhibition counterscreen. AID 2314. max response, %; in the data active = max response mostly above about 13%, no sharp cut-off; inactive = mostly below about 14%; note: read at 38.3 µM for the half of the compounds with a filed dose; 0% is about no effect
Giardia FBPA inh: Giardia lamblia aldolase inhibition | A8B2U2 | purified Giardia FBPA | Potency, µM (titrated, usually from 59.6 µM), for inactives: at the top dose activity, negative = inhibition, hits mostly inhibitors | actives 0.71% (n = 290,000) | AID 2451; note: potency is the fitted concentration of half-maximal effect; % is set by controls: 0 for no effect and ±100 for the full control effect; nearly all actives have a fitted effect of over 55% in size
Target sequence (A8B2U2 whole entry, looked up): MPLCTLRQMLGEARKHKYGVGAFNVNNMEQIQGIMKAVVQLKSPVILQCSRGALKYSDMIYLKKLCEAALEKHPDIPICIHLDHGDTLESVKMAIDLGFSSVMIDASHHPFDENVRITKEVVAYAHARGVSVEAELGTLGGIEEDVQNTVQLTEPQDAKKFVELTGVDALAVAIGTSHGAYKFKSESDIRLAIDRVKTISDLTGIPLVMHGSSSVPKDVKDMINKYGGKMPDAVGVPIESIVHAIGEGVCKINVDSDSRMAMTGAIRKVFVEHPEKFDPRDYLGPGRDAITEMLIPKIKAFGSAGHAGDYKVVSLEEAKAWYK
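Giardia FBPA (40 nM reagent) was preincubated 10 min at RT with compound (up to 57.5 uM final), then substrate plus GAPDH/TPI/NAD/arsenate coupling system with diaphorase/resazurin was added; resorufin fluorescence (525/598 nm) was read after 20 min.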
Shiga inhibitor: inhibitors of Shiga toxin in Vero cells. Vero cells, Shiga toxin protein synthesis inhibition reporter. inhibition, % at 38.7 µM. actives 9.2% (n = 290,000). AID 2315; in the data active = inhibition mostly above about 28%, no sharp cut-off; inactive = mostly below about 43%; note: 0% is about no effect
Pf growth 96h: P. falciparum growth inhibition at 96 hours; Potency, µM (titrated, usually from 28.7 µM), for inactives: top-dose activity change, negative = inhibition, hits mostly inhibitors; actives 6.9% (n = 320,000); P. falciparum luciferase reporter growth, 96 h; note: potency is the fitted concentration of half-maximal effect; % is set by controls: 0 for no effect and ±100 for the full control effect
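Infected RBCs, 2% Hct / 0.05% parasitemia final; luciferase-reporter P. falciparum; cpd 96 h, 37 C, 5% CO2; luciferase detection reagent; luminescence.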
Pf growth 48h: inhibits P. falciparum growth in the first generation, 48 h. Potency, µM (series often up to 28.7 µM), for inactives: top-dose activity change, negative = inhibition, hits mostly inhibitors. P. falciparum luciferase growth in erythrocytes, 48 h. actives 5.9% (n = 310,000); note: potency is the fitted concentration of half-maximal effect; % is set by controls: 0 for no effect and ±100 for the full control effect
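First compound was added to culture medium, then infected red cells at 0.1% parasitemia and 2% hematocrit (final). After incubation at 37 C under 5% CO2, luciferase detection reagent was dispensed and light output recorded.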
* hit, by the source's call; i = inactive; u = inconclusive; x = no result given. Unless noted, calls come from the whole dose curve; as a rule, active = well fitted curve in the direction sought with a large enough effect; inconclusive = small, poorly fitted or top-dose-only effect, or another doubt; inactive = no such curve, though single readings can be large; an effect the other way counts as inactive or inconclusive.

SMILES	NS1 inh	Cycloheximide cs	Giardia FBPA inh	Shiga inhibitor	Pf growth 96h	Pf growth 48h
Nc1nccnc1C(=O)OCC(=O)NCCc1ccc(Cl)cc1	x	x	x	x	47.5%	39.1%
COc1ccc2nc(Sc3c([N+](=O)[O-])nc(C)n3Cc3ccccc3)[nH]c2c1	0.7%	-5.2	-2.9%	-11.5	u	22.5%
O=C1N(Cc2cccnc2)C[C@@H]2C[C@@H](c3ccc4nsnc4c3)N3CCC[C@@]123	4.3%	-1.2	-10.3%	-2.4	u	u
COc1cccc(CN2CC(C(=O)NCCn3ccc(C)n3)CCC2=O)c1 (centres undefined)	-3.5%	9.1	x	-8.2	u	0.4%
CCOC(=O)c1cc(CC)sc1NC(=O)c1ccc2c(c1)OCCO2	11.0%	1.0	0.5%	-6.7	x	0.7%
CC(C)OCCCNC(=O)c1cc2c(s1)CS(=O)(=O)C2	-10.5%	-2.7	1.4%	-8.0	u	4.1%
COC(=O)C(Cc1ccc(OC(=O)c2ccc(C(F)(F)F)cc2)cc1)N1Cc2ccccc2C1=O (centres undefined)	0.2%	42.7*	-6.2%	69.3*	66.9%	38.8%
COc1ccc(N2CCN(c3nc(NCCc4ccc(OC)c(OC)c4)nc(OC)n3)CC2)cc1	-37.1%	-2.0	-9.4%	-13.3	x	u
O=C(CSc1nnc(C2COc3ccccc3O2)o1)NC1CCCCC1 (centres undefined)	-20.8%	20.0*	2.8%	39.0	0.5%	4.7%
Nc1ccc2oc(=O)ccc2c1I	x	5.1	0.0%	8.0	x	x
COc1cc2c(cc1OC)C1=NC(=O)CN1C(SCc1ccccc1C)=N2	29.4%	-3.3	0.0%	-6.0	11.7µM*	u
Cc1cc(C)nc(N/C(=N\S(=O)(=O)Cc2ccccc2)Nc2ccc(F)c(Cl)c2)n1	2.7%	1.2	3.0%	-14.2	9.28µM*	-8.4%
COC(=O)c1ccc(Nc2nc(-c3ccncc3)nc3ccccc23)cc1	1.8%	-3.5	-11.2%	-3.9	-1.4%	5.9%
COc1cccc(NC(=O)COC(=O)c2ccccc2F)c1	6.0%	7.9	0.5%	8.6	-13.9%	8.9%
c1ccc2c(c1)Cc1cc3ccccc3nc1-2	-52.2%	25.8*	-0.8%	62.1*	-129.6%	-93.0%
O=C(NCc1ccccc1)NC(=O)c1ccccc1F	-7.2%	27.5*	-1.3%	32.8*	u	59.6%
CCCN1CC(C)C(OC(C)=O)(c2ccccc2)CC1C (centres undefined)	5.1%	0.4	-9.3%	16.0	-21.1%	9.9%
CCN(Cc1cc2cc(C)ccc2[nH]c1=O)C(=O)c1cccc([N+](=O)[O-])c1	-3.3%	-2.4	3.5%	7.4	-8.9%	18.3%
O=c1c2ccccc2[nH]c2ccccc12	-23.7%	0.5	-6.9%	2.8	1.47µM*	1.65µM*
Cc1ccc2nc(SCC(=O)NCC3CCCO3)c(C#N)cc2c1 (centres undefined)	5.7%	-3.0	-2.1%	3.3	x	48.7%
COc1ccc(CN2CCNC(=O)C2CC(=O)NC2CCCC2)c(C)c1C (centres undefined)	-8.0%	-3.6	-14.8%	17.8	35.2%	-1.4%
O=C(CSc1ccc(Cl)cc1)NC1CCCC1	-8.7%	35.4*	6.7%	72.5*	68.7%	56.5%
CCOC(=O)Cc1csc(NC(=O)/C=C/c2ccc(Br)o2)n1	-41.5%	27.1	-3.5%	34.1	u	77.1%
COC(=O)c1ccc(NC(=S)NCCc2ccccc2)cc1	15.7%	-0.7	3.3%	-3.4	u	-9.4%
COc1ccc(CNC(=O)C(NC(C)=O)C(=O)Nc2ccc(C(C)C)cc2)cc1 (centres undefined)	x	-2.0	-0.1%	27.4	25.2%	u
SMILES	NS1 inh	Cycloheximide cs	Giardia FBPA inh	Shiga inhibitor	Pf growth 96h	Pf growth 48h
Cn1c(SCc2nc(-c3ccc(Cl)cc3)no2)nnc1-c1cccs1	11.6%	10.0	-5.5%	22.2	-9.4%	x
CCOCCCNC(=O)CN1CCN(Cc2ccc(Cl)cc2)C1=O	5.5%	-2.0	7.1%	-3.6	18.8%	0.3%
COc1ccc(CNc2nc(-c3cccc(C#N)c3)nc3ccccc23)c(OC)c1	x	x	-8.9%	x	x	x
COc1ccc(S(=O)(=O)N2CCCOC2CNC(=O)C(=O)NCCCN2CCOCC2)cc1C (centres undefined)	3.5%	-1.2	x	14.2	26.4%	11.9%
CCc1ccc(C(=O)NCC2COc3ccccc3O2)o1 (centres undefined)	-15.7%	23.5*	0.1%	57.0*	43.9%	61.1%
CC(=O)c1c(C)[nH]c(C(=O)NNC(=O)COc2cc(C)cc(C)c2)c1C	x	x	x	x	26.5%	3.6%
O=C(CSc1nnc(C2COc3ccccc3O2)o1)Nc1nccs1 (centres undefined)	14.1%	6.4	22.7%	27.5	1.31µM*	0.7%
COc1ccc(CC(=O)Nc2ccncc2Cl)cc1	0.8%	8.2	x	-10.4	u	-16.4%
COc1cc(C(=O)Nc2nc3ccc(C)cc3s2)ccc1OCc1c(C)noc1C	u	61.5*	11.2%	76.1*	6.3%	-11.9%
Cc1ccc(CSCC(=O)N2CCOCC2)cc1	5.9%	20.1*	-0.5%	33.7	-2.2%	x
CCC(Cc1ccccc1)NS(=O)(=O)c1ccc2c(c1)NC(=O)C(C)S2 (centres undefined)	-2.3%	-5.2	x	17.6	14.7µM*	-31.6%
O=C(Cc1ccccc1)Nc1cccnc1	x	5.7	5.3%	14.0	3.0%	2.8%
O=C(CN1C(=O)c2ccccc2S1(=O)=O)c1ccc2c(c1)OCCCO2	4.7%	-10.9	-6.3%	-26.5	1.47µM*	u
Cc1ccc(-n2c(N)c(-c3nc4ccccc4n3C)sc2=S)cc1	-93.6%	11.1*	2.8%	17.5	18.1%	1.47µM*
CC(OC(=O)C1=COCCO1)C(=O)Nc1cc(S(=O)(=O)N2CCCCC2)ccc1Cl (centres undefined)	x	-1.5	-0.1%	-6.8	u	-4.4%
COc1cccc(NC(=O)Nc2ccncc2)c1	5.0%	16.8*	-1.8%	23.3	-6.1%	10.4µM*
CCOc1ccc(NC(=O)C(=S)NC2CCCCC2)cc1	-0.5%	22.5*	1.8%	36.9	8.4%	17.8%
C[C@H]1C2=C3C(CC[C@H]4C(OCc5ccc(F)cc5C(F)(F)F)OC[C@](C)([C@@H]34)N(C(=O)OC(C)(C)C)C2)C(CO)C1CO (some centres undefined)	x	x	-7.2%	x	x	x
O=C1CC(c2ccccc2F)C2=C(COC2=O)N1 (centres undefined)	-1.0%	0.4	1.6%	-2.2	55.5%	u
COc1cc(/C=N/Nc2cccc(C)c2)ccc1OC(=O)c1ccco1	-4.3%	38.6*	-1.0%	19.7	12.3%	-11.0%
O=C(O)C(O)C(O)(Cc1ccc(O)cc1)C(=O)O (centres undefined)	x	x	-10.7%	x	x	x
COc1cc2nncc(SCc3ccc(Cl)c(Cl)c3)c2cc1OC	-7.6%	x	x	x	x	x
COc1ccc(C(=O)Nn2c(SCC(=O)NCc3ccccc3)nc3ccccc3c2=O)cc1	-7.3%	50.8*	13.2%	43.8	u	x
